# Test results published in the supplement of paper PMC8728848.
# About 410 targets per protein were measured; listed, in parts, are those with the strongest signals and a random draw of the rest.
# Key:
# Experiment in all cases: glycan array binding signal (z-score within array); higher = stronger binding
# Conditions in all cases: glycan notation: IUPAC condensed, linker removed
# [1] = target: Fuc(a1-2)Gal
# Method in brief: (§1)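 Glycan array data were curated from 3228 arrays in the Consortium for Functional Glycomics database and kept only where the protein sequence was available. Glycan names were converted to IUPAC-condensed notation, and columns mapping to the same glycan were averaged. The binding signal is a within-array Z-score, averaged across arrays of the same protein sequence at different concentrations or buffers and across linkers. Negative Z-scores can be read as non-binding.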
# [2] = target: Fuc(a1-2)Gal(b1-4)GlcNAc(b1-3)Gal(b1-4)GlcNAc
# Method in brief: as §1
# [3] = target: Fuc(a1-2)Gal(b1-4)GlcNAc6S
# Method in brief: as §1
# [4] = target: Fuc(a1-2)GlcNAc
# Method in brief: as §1
# [5] = target: Fuc(a1-2)[Gal(a1-3)]Gal(b1-4)[Fuc(a1-3)]GlcNAc
# Method in brief: as §1
# [6] = target: Fuc(a1-2)[GalNAc(a1-3)]Gal(b1-4)[Fuc(a1-3)]GlcNAc
# Method in brief: as §1
# [7] = target: Fuc(a1-3)[Gal3S(b1-4)]GlcNAc6S
# Method in brief: as §1
# [8] = target: Gal(a1-4)Gal(b1-4)Gal
# Method in brief: as §1
# [9] = target: Gal(b1-3)Gal
# Method in brief: as §1
# [10] = target: Gal(b1-3)GalNAc(b1-3)Gal(b1-4)GlcNAc
# Method in brief: as §1
# [11] = target: Gal(b1-3)[Neu5Ac(b2-6)]GlcNAc
# Method in brief: as §1
# [12] = target: Gal(b1-4)Glc
# Method in brief: as §1
# [13] = target: Gal(b1-4)Glc6S
# Method in brief: as §1
# [14] = target: Gal(b1-4)GlcNAc(b1-6)[Gal(b1-3)]GalNAc
# Method in brief: as §1
# [15] = target: Gal3S(b1-4)GlcNAc6S
# Method in brief: as §1
# [16] = target: Gal3S6S(b1-4)GlcNAc
# Method in brief: as §1
# [17] = target: Gal3S6S(b1-4)GlcNAc6S
# Method in brief: as §1
# [18] = target: GalNAc(a1-3)Gal
# Method in brief: as §1
# [19] = target: Glc(b1-6)Glc
# Method in brief: as §1
# [20] = target: Man(a1-2)Man(a1-3)Man
# Method in brief: as §1
# [21] = target: Neu5Ac(a2-3)Gal(b1-3)[Fuc(a1-4)]GlcNAc(b1-3)Gal(b1-4)[Fuc(a1-3)]GlcNAc
# Method in brief: as §1
# [22] = target: Neu5Ac(a2-3)Gal(b1-4)GlcNAc6S
# Method in brief: as §1
# [23] = target: Neu5Ac(a2-3)Gal(b1-4)[Fuc(a1-3)]GlcNAc(b1-3)Gal(b1-4)[Fuc(a1-3)]GlcNAc(b1-3)Gal(b1-4)[Fuc(a1-3)]GlcNAc
# Method in brief: as §1
# [24] = target: Neu5Ac(a2-6)Gal(b1-4)Glc
# Method in brief: as §1
# [25] = target: Neu5Ac(a2-8)Neu5Ac(a2-8)Neu5Ac(a2-3)[GalNAc(b1-4)]Gal(b1-4)Glc
# Method in brief: as §1
# [26] = target: Neu5Ac(b2-6)Gal(b1-4)GlcNAc
# Method in brief: as §1
# [27] = target: Fuc(a1-2)Gal(b1-3)GalNAc(b1-3)Gal(b1-4)Glc
# Method in brief: as §1
# [28] = target: Fuc(a1-2)[GalNAc(a1-3)]Gal
# Method in brief: as §1
# [29] = target: Gal(a1-2)Gal
# Method in brief: as §1
# [30] = target: Gal(b1-4)GlcNAc(b1-3)Gal(b1-4)GlcNAc
# Method in brief: as §1
# [31] = target: Gal(b1-4)GlcNAc(b1-3)Gal(b1-4)[Fuc(a1-3)]GlcNAc(b1-3)Gal(b1-4)[Fuc(a1-3)]GlcNAc
# Method in brief: as §1
# [32] = target: Gal(b1-4)GlcNAc(b1-6)[Gal(b1-3)]GlcNAc
# Method in brief: as §1
# [33] = target: Gal6S(b1-4)Glc6S
# Method in brief: as §1
# [34] = target: Glc(a1-4)Glc
# Method in brief: as §1
# [35] = target: Kdn(a2-3)Gal(b1-3)GlcNAc
# Method in brief: as §1
# [36] = target: Man(a1-2)Man(a1-2)Man(a1-3)[Man(a1-2)Man(a1-3)[Man(a1-2)Man(a1-6)]Man(a1-6)]Man(b1-4)GlcNAc(b1-4)GlcNAc
# Method in brief: as §1
# [37] = target: Man(a1-2)Man(a1-2)Man(a1-6)[Man(a1-3)]Man
# Method in brief: as §1
# [38] = target: Man(a1-2)Man(a1-3)[Man(a1-2)Man(a1-6)]Man
# Method in brief: as §1
# [39] = target: Man(a1-2)Man(a1-3)[Man(a1-3)[Man(a1-6)]Man(a1-6)]Man(b1-4)GlcNAc(b1-4)GlcNAc
# Method in brief: as §1
# [40] = target: Neu5Ac(a2-3)Gal
# Method in brief: as §1
# [41] = target: Neu5Ac(a2-3)Gal(b1-3)GlcNAc6S
# Method in brief: as §1
# [42] = target: Neu5Ac(a2-3)Gal(b1-3)[Neu5Ac(a2-3)Gal(b1-4)]GlcNAc
# Method in brief: as §1
# [43] = target: Neu5Ac(a2-3)Gal(b1-4)GlcNAc(b1-3)Gal(b1-4)GlcNAc
# Method in brief: as §1
# [44] = target: Neu5Ac(a2-3)Gal(b1-4)[Fuc(a1-3)]GlcNAc6S
# Method in brief: as §1
# [45] = target: Neu5Ac(a2-6)Gal(b1-4)GlcNAc(b1-2)Man(a1-3)[Neu5Ac(a2-6)Gal(b1-4)GlcNAc(b1-2)Man(a1-6)]Man(b1-4)GlcNAc(b1-4)GlcNAc
# Method in brief: as §1
# [46] = target: Neu5Gc(a2-3)Gal(b1-3)GlcNAc
# Method in brief: as §1
binder,measurement,setting,value
"FBG3 (Homo sapiens), Q9H4M3 (protein) MAVGNINELPENILLELFTHVPARQLLLNCRLVCSLWRDLIDLVTLWKRKCLREGFITEDWDQPVADWKIFYFLRSLHRNLLHNPCAEEGFEFWSLDVNGGDEWKVEDLSRDQRKEFPNDQVKKYFVTSYYTCLKSQVVDLKAEGYWEELMDTTRPDIEVKDWFAARPDCGSKYQLCVQLLSSAHAPLGTFQPDPATIQQKSDAKWREVSHTFSNYPPGVRYIWFQHGGVDTHYWAGWYGPRVTNSSITIGPPLP",glycan array binding signal (z-score),[1],0.149
same,glycan array binding signal (z-score),[2],-0.582
same,glycan array binding signal (z-score),[3],0.121
same,glycan array binding signal (z-score),[4],-0.096
same,glycan array binding signal (z-score),[5],0.034
same,glycan array binding signal (z-score),[6],0.422
same,glycan array binding signal (z-score),[7],1.94
same,glycan array binding signal (z-score),[8],-0.387
same,glycan array binding signal (z-score),[9],-0.052
same,glycan array binding signal (z-score),[10],-0.569
same,glycan array binding signal (z-score),[11],-0.544
same,glycan array binding signal (z-score),[12],0.009
same,glycan array binding signal (z-score),[13],0.065
same,glycan array binding signal (z-score),[14],-0.478
same,glycan array binding signal (z-score),[15],2.99
same,glycan array binding signal (z-score),[16],1.73
same,glycan array binding signal (z-score),[17],7.93
same,glycan array binding signal (z-score),[18],-0.033
same,glycan array binding signal (z-score),[19],1.71
same,glycan array binding signal (z-score),[20],-0.171
same,glycan array binding signal (z-score),[21],0.235
same,glycan array binding signal (z-score),[22],-0.064
same,glycan array binding signal (z-score),[23],-0.514
same,glycan array binding signal (z-score),[24],-0.34
same,glycan array binding signal (z-score),[25],0.271
same,glycan array binding signal (z-score),[26],-0.75
"CVNH0 (Neurospora crassa), Q7S6U4 (protein) GSHIGPYMSFHVTAEDARIEVRDNRTILFARLRREDGEWNDASYELDQIIGNNDGHFQWGGQNFTETAEDIRFHPKEGAAEQPILRARLRDCNGEFHDRDVNLTEIVENVNGEFQAKF",glycan array binding signal (z-score),[1],-0.372
same,glycan array binding signal (z-score),[27],3.75
same,glycan array binding signal (z-score),[28],-0.436
same,glycan array binding signal (z-score),[29],-0.423
same,glycan array binding signal (z-score),[30],-0.427
same,glycan array binding signal (z-score),[31],-0.186
same,glycan array binding signal (z-score),[32],-0.381
same,glycan array binding signal (z-score),[33],-0.362
same,glycan array binding signal (z-score),[34],-0.391
same,glycan array binding signal (z-score),[35],-0.44
same,glycan array binding signal (z-score),[36],3.89
same,glycan array binding signal (z-score),[37],3.68
same,glycan array binding signal (z-score),[38],4.06
same,glycan array binding signal (z-score),[39],-0.376
same,glycan array binding signal (z-score),[40],-0.431
same,glycan array binding signal (z-score),[41],0.204
same,glycan array binding signal (z-score),[42],-0.411
same,glycan array binding signal (z-score),[43],-0.351
same,glycan array binding signal (z-score),[23],-0.226
same,glycan array binding signal (z-score),[44],-0.433
same,glycan array binding signal (z-score),[45],-0.408
same,glycan array binding signal (z-score),[46],-0.433
